Measured values published in PubChem BioAssay (NCI).
Values joined by “and” are separate entries in the source; they are usually repeats but may differ in a detail not shown here. Identical values can stand only once. Compounds without any hit were thinned out: in the full panel of roughly 83,000, 20% have a hit.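 Testing used 96-well plates and a 48-hour single-concentration exposure. Example: -40 means 40% of the starting cells died.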 More than one record can exist for a structure, and the calls need not agree. Active and inactive are the calls of the source. Rule for the calls: active = growth percent below 10; inactive = the rest.

How the values were obtained:
Assay in all cases: NCI-60 one-dose screen, 48 h (100 = growth as untreated, 0 = no growth, -100 = all killed)
Conditions in all cases: 10 µM unless noted
DU-145 prostate = system: DU-145 prostate
K-562 leukemia = system: K-562 leukemia
MALME-3M melanoma = system: MALME-3M melanoma
MDA-MB-231 breast = system: MDA-MB-231 breast
RXF 393 renal = system: RXF 393 renal
SF-268 CNS = system: SF-268 CNS
SF-295 CNS = system: SF-295 CNS
SF-539 CNS = system: SF-539 CNS
UACC-257 melanoma = system: UACC-257 melanoma
M14 melanoma = system: M14 melanoma
HCT-15 colon = system: HCT-15 colon
HT29 colon = system: HT29 colon
SNB-75 CNS = system: SNB-75 CNS
SNB-19 CNS = system: SNB-19 CNS
U251 CNS = system: U251 CNS
PC-3 prostate = system: PC-3 prostate
SK-MEL-5 melanoma = system: SK-MEL-5 melanoma
UACC-62 melanoma = system: UACC-62 melanoma
LOX IMVI melanoma = system: LOX IMVI melanoma
SK-MEL-28 melanoma = system: SK-MEL-28 melanoma

Measured: growth

COC(=O)/C=C/c1cc(O)c2c(c1)C(C(=O)OC)C(c1ccc(O)c(O)c1)O2 (stereo not given)
11.7% (inactive) and 7.05% (active): DU-145 prostate
inactive: MALME-3M melanoma 72.1% and 69% | MDA-MB-231 breast 13.5% and 18% | RXF 393 renal 55.9% and 30% | SF-268 CNS 34.1% and 28.5% | SF-295 CNS 19.2% and 22.4% | UACC-257 melanoma 62.4% and 60.6% | HCT-15 colon 16.7% and 16.2% | HT29 colon 22.8% and 16.3% | SNB-75 CNS 52.9% and 37.5% | SNB-19 CNS 35.7% and 37.2% | U251 CNS 20.7% and 14.9% | PC-3 prostate 20.3% and 17% | UACC-62 melanoma 25.9% and 31.2% | LOX IMVI melanoma 20.8% and 16.3% | SK-MEL-28 melanoma 55.3% and 53%
active: K-562 leukemia 9.16% and 9.69% | SF-539 CNS 5.8% and 3.46% | M14 melanoma 2.19% and 6.67% | SK-MEL-5 melanoma 3.62% and -13.7%

CC(C)CNC(=O)c1ccccc1C(=O)NC1(C(=O)NCC(C)C)CCCC1
inactive: DU-145 prostate 111% and 109% | K-562 leukemia 102% | MALME-3M melanoma 125% | MDA-MB-231 breast 109% and 105% | RXF 393 renal 113% and 130% | SF-268 CNS 104% | SF-295 CNS 111% and 105% | SF-539 CNS 100% | UACC-257 melanoma 102% and 106% | M14 melanoma 108% and 102% | HCT-15 colon 103% and 106% | HT29 colon 105% and 104% | SNB-75 CNS 87.9% and 94.6% | SNB-19 CNS 105% and 108% | U251 CNS 109% and 105% | PC-3 prostate 97.9% and 96.3% | SK-MEL-5 melanoma 106% and 115% | UACC-62 melanoma 103% and 107% | LOX IMVI melanoma 90.4% and 101% | SK-MEL-28 melanoma 117% and 115%

NC(=S)N/N=C(\c1ccc(Br)cc1)C1CC1
inactive: DU-145 prostate 96.8% and 107% | K-562 leukemia 38% and 43.1% | MALME-3M melanoma 84.3% | MDA-MB-231 breast 67.2% | RXF 393 renal 122% and 98.1% | SF-268 CNS 97.2% and 103% | SF-295 CNS 93.5% and 81.8% | SF-539 CNS 99% and 100% | UACC-257 melanoma 63.1% | M14 melanoma 88% and 84.1% | HCT-15 colon 81.8% and 82.9% | HT29 colon 68.4% | SNB-75 CNS 87.1% and 76.7% | SNB-19 CNS 108% | U251 CNS 93.2% | PC-3 prostate 84.1% and 61.5% | SK-MEL-5 melanoma 100% and 95.9% | UACC-62 melanoma 98.4% | LOX IMVI melanoma 86.2% | SK-MEL-28 melanoma 102% and 103%

Nc1nc2ncc(CNc3ccc(C(=O)N[C@@H](CCc4nn[nH]n4)C(=O)O)cc3)nc2c(=O)[nH]1
inactive: DU-145 prostate 99.4% and 110% | K-562 leukemia 90.7% | MALME-3M melanoma 96.9% and 104% | MDA-MB-231 breast 110% and 99.7% | RXF 393 renal 104% and 96.3% | SF-268 CNS 98% and 99.5% | SF-295 CNS 98.6% and 100% | SF-539 CNS 91% and 110% | UACC-257 melanoma 106% and 91.8% | M14 melanoma 88% and 98.6% | HCT-15 colon 104% and 103% | HT29 colon 104% and 92.3% | SNB-75 CNS 87.4% and 97.4% | SNB-19 CNS 107% and 95.6% | U251 CNS 99.8% and 91.4% | PC-3 prostate 101% and 85.3% | SK-MEL-5 melanoma 101% and 96.7% | UACC-62 melanoma 97.3% and 94.5% | LOX IMVI melanoma 99.5% and 98.7% | SK-MEL-28 melanoma 97.5% and 110%
